Measured values reported in PubChem BioAssay (NCATS).
Results filed as inconclusive are left out. The source made the active and inactive calls. Unless noted, calls follow the shape of the dose curve; as a rule, active = well fitted cell-killing curve with a large enough effect; inconclusive = small, poorly fitted or top-dose-only effect; inactive = flat fitted curve, though single readings scatter.

Columns and labels:
[1] = Cell Viability - LYMP2-002 (AID 977);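 also: series mostly up to about 92 µM; plate controls were DMSO only for no effect and 92 µM tetraoctylammonium bromide for full effect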
How it was run: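 Human lymphoblastoid cells, 2500/well, complete medium; 5 h 37 C settle; compound 24 h 37 C; CellTiter-Glo, 30 min RT; luminescence. Decrease in ATP = cytotoxicity; AC50 via Hill equation.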

[2] = Cell Viability - LYMP2-006 (AID 978); also: series mostly up to about 92 µM; % is scaled to controls: 0 for no effect and ±100 for the full control effect; nearly all actives have a fitted effect of over 60% in size
How it was run: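 Human lymphoblastoid cells (LYMP2-006), 2500/well in complete medium, were treated with compound for 24 hr at 37 C. Cellular ATP was read by CellTiter-Glo luminescence after 30 min, and AC50 values came from Hill-equation fits of concentration-response data.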

[3] = Cell Viability - LYMP2-007 (AID 979);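 also: cells exposed to compound for 24 h before reading; 0% = DMSO only and the negative end = 92 µM tetraoctylammonium bromide; nearly all actives have a fitted effect of over 60% in size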
How it was run: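 AC50 values come from Hill-equation fits of luminescent intracellular ATP (CellTiter-Glo, 30 min, room temperature) following 24 h compound exposure at 37 C. Cells: LYMP2-007 lymphoblastoid line, 2500 per well, in complete culture medium.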

[4] = Cell Viability - LYMP2-008 (AID 980); also: % is scaled to controls: 0 for no effect and ±100 for the full control effect; nearly all actives have a fitted effect of over 60% in size
How it was run: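 Cytotoxicity determined from ATP-dependent luciferase luminescence (CellTiter-Glo) following 24 h compound exposure of human lymphoblastoid LYMP2-008 cells at 37 C. Concentration-response data fitted to the Hill equation to give AC50.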

[5] = Cell Viability - LYMP2-010 (AID 981); also: % is scaled to controls: 0 for no effect and ±100 for the full control effect; nearly all actives have a fitted effect of over 55% in size
How it was run: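 CellTiter-Glo ATP luminescence measured cytotoxicity after 24 h compound exposure at 37 C. LYMP2-010 cells were seeded at 2500/well, with tetraoctylammonium bromide as control; concentration-response curves gave AC50 values by the Hill equation.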

[6] = Cell Viability - LYMP2-012 (AID 982);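 also: cellular ATP by luciferase luminescence where a drop means cytotoxicity; cells exposed to compound for one day before reading; 0% = DMSO only and full loss = 92 µM tetraoctylammonium bromide; nearly all actives have a fitted effect of over 55% in size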
[7] = Cell Viability - LYMP2-014 (AID 983);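 also: series mostly up to about 92 µM; plate controls were DMSO only for no effect and 92 µM tetraoctylammonium bromide for full effect; nearly all actives have a fitted effect of over 50% in size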
How it was run: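 Intracellular ATP loss, read by luciferase luminescence, measures acute cytotoxicity after 24 h compound exposure of lymphoblastoid LYMP2-014 cells (2500/well, 37 C). Concentration-response data fitted to the Hill equation for AC50.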

[8] = Cell Viability - LYMP2-016 (AID 984); also: % is scaled to controls: 0 for no effect and ±100 for the full control effect; nearly all actives have a fitted effect of over 55% in size
How it was run: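 Human lymphoblastoid LYMP2-016 cells, 2500 per well, treated with compounds for 24 h at 37 C. Viability read as intracellular ATP by CellTiter-Glo luminescence after 30 min at room temperature; AC50 from Hill fits of concentration-response.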

[9] = Cell Viability - LYMP2-018 (AID 985);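 also: plate controls were DMSO only for no effect and tetraoctylammonium bromide at 92 µM for full effect; nearly all actives have a fitted effect of over 50% in size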
How it was run: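 Viability read as CellTiter-Glo luminescence (cellular ATP) after 24 hr compound exposure at 37 C of 2500 LYMP2-018 lymphoblastoid cells/well, pre-plated 5 hr. Hill-equation modelling gave AC50.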

[10] = Cell Viability - LYMP2-020 (AID 986);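 also: series mostly up to about 92 µM; plate controls were DMSO only for no effect and tetraoctylammonium bromide at 92 µM for full effect; nearly all actives have a fitted effect of over 55% in size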
How it was run: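 Cytotoxicity in qHTS format: luminescent ATP readout from CellTiter-Glo after 24 h compound exposure at 37 C in complete medium. LYMP2-020 lymphoblastoid cells were seeded at 2500/well; concentration-response data fitted to the Hill equation for AC50.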

[11] = Cell Viability - LYMP2-022 (AID 987)
How it was run: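 Cytotoxicity read as decreased cellular ATP (CellTiter-Glo luminescence, 30 min room temperature) after 24 hours compound exposure of 2500 lymphoblastoid LYMP2-022 cells/well at 37 C. Concentration-response data fitted with standard Hill equation for AC50.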

[12] = Cell Viability - LYMP2-024 (AID 988);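 also: plate controls were DMSO only for no effect and 92 µM tetraoctylammonium bromide for full effect; nearly all actives have a fitted effect of over 60% in size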
How it was run: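 Cytotoxicity was taken as a decrease in ATP (CellTiter-Glo luminescence) after 24 hr compound exposure at 37 C of LYMP2-024 lymphoblastoid cells, 2500 cells/well. Concentration-response data were fitted to the Hill equation to give AC50.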

[13] = Cell Viability - LYMP2-026 (AID 989); also: % is scaled to controls: 0 for no effect and ±100 for the full control effect; nearly all actives have a fitted effect of over 50% in size
How it was run: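 Cytotoxicity read as ATP-dependent luminescence (CellTiter-Glo, 30 min room temperature) after 24 h compound treatment at 37 C. LYMP2-026 lymphoblastoid line seeded at 2500 cells/well; AC50 derived by standard Hill equation.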

[14] = Cell Viability - LYMP1-002 - Assay at 24 hr (AID 993); also: % is scaled to controls: 0 for no effect and ±100 for the full control effect
How it was run: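 qHTS cytotoxicity at 24 h: CellTiter-Glo ATP luminescence in lymphoblastoid line LYMP1-002 incubated with compound at 37 °C. Concentration-response modeled with the Hill equation for AC50; tetraoctylammonium bromide served as positive control.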

[15] = Cell Viability - LYMP1-002 - Assay at 40 hr (AID 994)
How it was run: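 Cytotoxicity was read as loss of cellular ATP (CellTiter-Glo luminescence) after 40 hr compound exposure at 37 C of 2500 LYMP1-002 lymphoblastoid cells per well. Concentration-response data were fitted with the standard Hill equation to give AC50.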

[16] = target: Bile acid receptor (Homo sapiens) (UniProt Q96RI1); test: qHTS assay for small molecule antagonists of farnesoid X receptor signaling (AID 588526; calls by dose curve; also: % is scaled to controls: 0 for no effect and ±100 for the full control effect)
Bile acid receptor (Homo sapiens), sequence (Q96RI1 whole entry, looked up): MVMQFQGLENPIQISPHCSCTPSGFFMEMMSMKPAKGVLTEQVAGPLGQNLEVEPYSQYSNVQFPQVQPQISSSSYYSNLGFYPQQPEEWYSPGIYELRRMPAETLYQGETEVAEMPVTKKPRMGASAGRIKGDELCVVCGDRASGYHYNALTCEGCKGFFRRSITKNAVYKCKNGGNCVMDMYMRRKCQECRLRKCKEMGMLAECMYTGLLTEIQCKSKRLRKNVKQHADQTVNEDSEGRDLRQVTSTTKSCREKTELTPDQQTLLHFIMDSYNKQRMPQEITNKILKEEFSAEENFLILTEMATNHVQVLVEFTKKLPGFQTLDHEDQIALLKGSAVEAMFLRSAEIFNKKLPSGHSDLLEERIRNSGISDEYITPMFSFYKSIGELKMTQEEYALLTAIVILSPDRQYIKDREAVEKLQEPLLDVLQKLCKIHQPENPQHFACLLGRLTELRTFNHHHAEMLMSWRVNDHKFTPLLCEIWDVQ
How it was run: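 Antagonist mode: titrated compounds tested against chenodeoxycholic acid stimulation (normalized to 50 uM CDCA and DMSO) in GeneBLAzer HEK293T cells for 16 h. Beta-lactamase read by CCF4 fluorescence; IC50 from Hill fits.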

[17] = target: Bile acid receptor (Homo sapiens) (UniProt Q96RI1); test: qHTS assay for small molecule agonists of farnesoid X receptor signaling (AID 588527; calls by dose curve;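 also: series mostly up to about 77 µM; 0% = vehicle basal and 100% = reference agonist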); details: HEK293T FXR-UAS-bla, beta-lactamase ratio, 16 h; activation: stronger effect = higher value
How it was run: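 FXR-UAS-bla HEK293T cells (10% dialyzed FBS) preincubated 5-7 h at 37 C, then compounds at up to 92 uM for 16 h at 37 C. CCF4 beta-lactamase read-out after 2 h RT. Normalized to chenodeoxycholic acid (100 uM) and DMSO; Hill fit gave EC50 and efficacy.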

[18] = target: Peroxisome proliferator-activated receptor delta (Homo sapiens) (UniProt Q03181); test: qHTS assay for small molecule agonists of peroxisome proliferator-activated receptor delta signaling (AID 588534; calls by dose curve;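 also: 0% = DMSO basal wells and 100% = positive control agonist at 10 µM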)
Peroxisome proliferator-activated receptor delta (Homo sapiens), sequence (Q03181 whole entry, looked up): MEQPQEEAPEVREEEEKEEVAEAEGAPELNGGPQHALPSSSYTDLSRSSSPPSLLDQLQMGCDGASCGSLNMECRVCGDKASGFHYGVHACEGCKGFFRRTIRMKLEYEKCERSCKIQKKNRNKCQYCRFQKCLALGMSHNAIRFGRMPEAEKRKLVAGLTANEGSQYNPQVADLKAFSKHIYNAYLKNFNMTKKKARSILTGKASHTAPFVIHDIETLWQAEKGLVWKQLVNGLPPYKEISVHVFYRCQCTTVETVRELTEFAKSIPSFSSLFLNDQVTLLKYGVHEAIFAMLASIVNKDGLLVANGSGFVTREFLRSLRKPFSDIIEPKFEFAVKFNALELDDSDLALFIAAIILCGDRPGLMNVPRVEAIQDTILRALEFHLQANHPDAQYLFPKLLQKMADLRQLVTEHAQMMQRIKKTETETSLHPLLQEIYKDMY
How it was run: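 Agonist-mode beta-lactamase reporter readout (CCF4 dye, 2 h at RT) after 18 h at 37 °C exposure to a titration; Hill-equation fitting gave EC50 and maximal response.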

[19] = target: Vitamin D3 receptor (Homo sapiens) (UniProt P11473); test: qHTS assay for small molecule antagonists of vitamin D receptor signaling (AID 588541; calls by dose curve;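 also: receptor activated by calcitriol during compound treatment; series mostly up to about 77 µM; % is scaled to controls: 0 for no effect and ±100 for the full control effect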)
Vitamin D3 receptor (Homo sapiens), sequence (P11473 whole entry, looked up): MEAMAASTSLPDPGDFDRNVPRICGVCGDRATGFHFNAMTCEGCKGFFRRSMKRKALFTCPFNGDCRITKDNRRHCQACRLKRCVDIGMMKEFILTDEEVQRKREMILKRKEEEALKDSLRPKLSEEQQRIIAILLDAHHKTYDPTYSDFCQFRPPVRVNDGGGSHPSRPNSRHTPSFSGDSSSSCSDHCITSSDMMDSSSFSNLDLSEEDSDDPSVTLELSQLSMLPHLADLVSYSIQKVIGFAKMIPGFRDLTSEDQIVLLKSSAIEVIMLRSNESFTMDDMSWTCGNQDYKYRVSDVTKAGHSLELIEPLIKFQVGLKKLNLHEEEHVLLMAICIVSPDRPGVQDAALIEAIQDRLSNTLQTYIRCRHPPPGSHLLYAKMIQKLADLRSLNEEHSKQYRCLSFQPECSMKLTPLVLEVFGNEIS
How it was run: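 VDR-UAS-bla HEK293T cells in 2% charcoal-stripped FBS were stimulated with 1-alpha,25-dihydroxyvitamin D3 (3 nM final) plus compound for 16 h at 37 C. The beta-lactamase CCF4 readout was normalized to 50 nM agonist and DMSO, and Hill fits gave IC50.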

[20] = target: Vitamin D3 receptor (Homo sapiens) (UniProt P11473); test: qHTS assay for small molecule agonists of vitamin D receptor signaling (AID 588543; calls by dose curve;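 also: 0% = DMSO basal and 100% = reference agonist control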)
How it was run: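 VDR-UAS-bla HEK293T cells, 2000/well, 2% charcoal-stripped FBS; compound titration 16 h at 37 C; CCF4 beta-lactamase ratio read. Normalized to 50 nM 1-alpha,25-dihydroxyvitamin D3 (100%) and DMSO; Hill fit gives EC50, efficacy.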

[21] = qHTS assay for small molecule agonists of retinoid X receptor alpha signaling (AID 588544; calls by dose curve;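 as to activation: 0% = DMSO basal wells and 100% = reference agonist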); details: HEK293T RXRa-UAS-bla, beta-lactamase reporter, 18 h; 530 nm emission
[22] = target: Retinoic acid receptor RXR-alpha (Homo sapiens) (UniProt P19793); test: as above
Retinoic acid receptor RXR-alpha (Homo sapiens), sequence (P19793 whole entry, looked up): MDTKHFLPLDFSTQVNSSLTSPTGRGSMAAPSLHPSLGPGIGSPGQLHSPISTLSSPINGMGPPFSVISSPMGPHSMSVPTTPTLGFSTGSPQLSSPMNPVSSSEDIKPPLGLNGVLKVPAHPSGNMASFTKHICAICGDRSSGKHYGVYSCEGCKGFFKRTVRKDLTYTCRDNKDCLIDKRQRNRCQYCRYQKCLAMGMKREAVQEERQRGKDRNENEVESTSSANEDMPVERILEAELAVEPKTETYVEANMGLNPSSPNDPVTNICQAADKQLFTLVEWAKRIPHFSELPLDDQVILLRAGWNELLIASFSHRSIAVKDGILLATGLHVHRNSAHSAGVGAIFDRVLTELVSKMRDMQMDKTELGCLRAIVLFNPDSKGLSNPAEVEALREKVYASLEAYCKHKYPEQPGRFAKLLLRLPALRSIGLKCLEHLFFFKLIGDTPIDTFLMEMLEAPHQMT

O=Cc1ccccc1
10.9%: max response [21]
inactive: outcome [1] | outcome [2] | outcome [3] | outcome [4] | Potency [5] | outcome [6] | outcome [7] | outcome [8] | outcome [9] | outcome [10] | outcome [11] | outcome [12] | outcome [13] | outcome [14] | Potency [15] | Potency [16] | activation [17] -1.64% | Potency [18] | outcome [19] | Potency [20] | outcome [22]
